# Screening results deposited in PubChem BioAssay by several laboratories.
# Only some compounds are listed: those with a hit (about 2.2% of all), similar ones and a draw of the others.
# IEC-6 tox: kills IEC-6 intestinal cells in KLF5 counter-screen. IEC-6 cytotoxicity, luminescence viability. actives 0.78% (n = 290,000). inhibition, % at 5 µM. AID 1825; in the data active means inhibition above about 22%;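 further: 0% = plate median of test compound wells and 100% = cytotoxic reference compound wells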
# BaF3 parental: parental Ba/F3 viability inhibition as JAK2V617F counter-screen. actives 1.1% (n = 220,000). inhibition, % at 5.6 µM. AID 1486. CellTiter-Glo ATP luminescence;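 active means inhibition above a per-campaign cutoff, the mean inhibition of all tested compounds plus 3 SD, cut at about 27% in these data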;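 further: 0% = DMSO wells and 100% = JAK Inhibitor I control wells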
# KLF5 inhibitor: inhibitors of KLF5 expression; inhibition, % at 5 µM; DLD-1 KLF5 promoter-luciferase reporter, luminescence; actives 0.23% (n = 290,000);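 active means inhibition above a per-plate limit of that plate's mean compound inhibition plus 3 SD, cut at about 60% in these data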;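 further: 0% = DMSO wells and 100% = LY294002 at 200 µM; higher means less KLF5 promoter-driven luciferase light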
# APP transl inh: APP translation inhibition | inhibition, % at 2 µM | SH-SY5Y APP 5'UTR-luciferase reporter, luminescence | actives 0.82% (n = 190,000);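 active means inhibition above a set limit, derived from the sample mean plus 3 SD, cut at about 45% in these data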
# aSyn 5UTR inh: MLPCN primary screen, SNCA 5' untranslated region; alpha-synuclein 5'UTR reporter, inhibitor activity; inhibition, % (tested at 7.5 µM); actives 0.82% (n = 300,000); in the data active means inhibition above about 60%;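 further: H4 neuroglioblastoma cells stably carrying SNCA 5'UTR luciferase fusion; 0% = DMSO wells and 100% = positive control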
# Ba/F3 V617F tox: reduce viability of Ba/F3 cells dependent on JAK2V617F; Ba/F3 EpoR-JAK2V617F viability, ATP luminescence; inhibition, % at 5.6 µM; actives 1.1% (n = 220,000); AID 1446;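 active means inhibition above the campaign mean plus 3 SD over all tested compounds, cut at about 24% in these data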;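 further: cytokine-independent growth of Ba/F3 cells driven by EpoR plus mutant JAK2; 0% = DMSO-treated cells and 100% = JAK inhibitor I control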
# * = called active by the depositor; . = not tested or not shown.
SMILES,IEC-6 tox,BaF3 parental,KLF5 inhibitor,APP transl inh,aSyn 5UTR inh,Ba/F3 V617F tox
Cc1cc(N2CCN(c3nc(-c4ccc([N+](=O)[O-])cc4)cs3)CC2)c2ccccc2n1,-7.1,0.2,-25.5,29.0,65.7*,-3.4
C/C(=N/Nc1ccc([N+](=O)[O-])cc1)c1ccc(C)cc1C,5.1,9.6,-57.8,-16.6,-89.1,1.9
O=S(=O)(/N=C(/Nc1cccc2ccccc12)c1ccc(F)cc1)c1ccccc1,0.2,.,-14.9,.,10.7,.
CCOc1ccc(-c2nc(CSCC(=O)N3CCN(c4cccc(OC)c4)CC3)c(C)o2)cc1,-2.2,5.2,-14.6,.,68.5*,-4.3
CCC(C)Nc1nc(N)c([N+](=O)[O-])c(Nc2cc(OC)ccc2OC)n1 (configuration not stated),5.8,-1.4,6.5,.,97.1*,1.2
COc1ccc(CCN(C)C2CCCN(S(=O)(=O)c3ccccc3F)C2)cc1OC (configuration not stated),7.3,.,-23.2,.,-7.2,.
Nc1c(C(=O)Nc2ccc(S(=O)(=O)N3CCCC3)cc2)sc2nc3ccc(OC(F)(F)F)cc3cc12,-1.5,7.0,11.7,72.6*,109.2*,-3.3
CCCN(Cc1cc2ccc(C)cc2[nH]c1=O)C(=O)c1cccnc1,-0.7,10.2,-22.5,-12.6,17.2,3.1
CN(CC(=O)Nc1ccccc1C(F)(F)F)C(=O)c1ccc(N2C(=O)CCC2=O)cc1,.,.,.,.,7.5,.
CC1CCCCN1S(=O)(=O)c1ccc(C(=O)N(CCCN(C)C)c2nc3ccc(Br)cc3s2)cc1 (configuration not stated),8.1,.,-29.2,.,67.0*,.
Cc1cc([N+](=O)[O-])ccc1-c1ccc(C2Nc3ccccc3C(=O)N2O)o1 (configuration not stated),7.2,7.8,-11.9,53.5*,82.6*,1.7
COc1ccc2[nH]c(=O)cc(C(=O)O)c2c1,4.6,2.1,-16.7,-16.6,-5.3,-2.3
Cc1cc(O)c(C)c(O)c1/C=N/NC(=O)c1cccnc1,12.9,.,22.2,.,68.5*,.
C[n+]1ccccc1COc1ccc(C(C)(C)C)cc1,0.0,67.8*,-0.2,0.8,30.0,72.6*
Nc1ccc2nc(-c3ccc(N)c(Cl)c3)[nH]c2c1,-0.6,13.7,-86.7,-59.2,-114.7,13.2
CCN(CC)CCSc1nnc2c3ccccc3n(Cc3ccccc3)c2n1,5.0,48.8*,-2.9,.,-16.9,29.4*
C=CCc1cc(Cl)ccc1OCCNCCCOC,-6.5,91.5*,-25.9,-0.5,23.7,3.7
OCCCNC(=S)Nc1ccc2nc(-c3ccccn3)c(-c3ccccn3)nc2c1,-1.4,70.6*,-43.8,0.2,0.8,84.6*
C=CCNc1cc(N2CCCC2)ccc1[N+](=O)[O-],6.9,6.5,-3.5,57.0*,34.5,2.7
CC(C)Oc1ccc(Cc2cnc(N)nc2N)cc1,-3.5,3.5,-8.2,8.6,8.4,10.1
CN1CC(=O)N/C1=N\C(=O)Nc1ccc(O)cc1,-1.7,.,-23.8,.,-6.9,.
Cc1ccc(-c2csc3ncnc(N4CCN(Cc5ccccc5)CC4)c23)cc1,-7.2,.,-42.9,.,11.3,.
NNC(=O)C1CCCN1S(=O)(=O)c1ccc(Cl)cc1 (configuration not stated),-6.5,58.5*,-19.3,23.5,-5.5,-3.4
CC1CCC(C(C)C)C(OCC(O)CN2CCCC(C)C2)C1 (configuration not stated),-7.5,5.9,-30.2,-6.1,-43.4,-1.0
Cc1ccc(C(=O)c2cc([N+](=O)[O-])ccc2N2CCOCC2)cc1C,5.5,76.4*,5.6,93.3*,16.8,85.5*
SMILES,IEC-6 tox,BaF3 parental,KLF5 inhibitor,APP transl inh,aSyn 5UTR inh,Ba/F3 V617F tox
CC[C@@H]1[C@H]2CCCC(=O)N3CC[C@@H](C[C@@H]1OC(=O)Nc1ccccc1)[C@@H]23,2.9,.,-3.6,.,15.7,.
CCOC(=O)c1[nH]c(C)c(C(=O)Nc2ccc(F)cc2)c1C,1.3,-1.5,-43.2,-18.0,0.1,-6.0
COc1ccccc1C(=O)Nc1ccc2c(c1)nc(CCNC(C)=O)n2C,-1.2,6.3,-53.0,-63.2,-72.5,2.5
CCOc1ccc(NC(C(=O)Nc2cccc(C(C)=O)c2)c2ccccc2)cc1 (configuration not stated),6.3,53.7*,10.9,4.6,0.0,50.7*
COc1ccc(C(=S)N2CCN(c3cccc(Cl)c3)CC2)c(OC)c1,53.6*,40.8*,39.7,83.6*,42.9,71.2*
COc1ccccc1-c1cc(C(F)(F)F)n2ncc(C(=O)N3CCc4ccccc4C3)c2n1,4.7,.,-14.9,.,24.8,.
Cn1c(=O)oc2cc(S(=O)(=O)N3CCCC(C(=O)NC4CCCc5ccccc54)C3)ccc21 (configuration not stated),-0.5,4.2,-25.2,9.9,63.1*,-3.2
FC(F)(F)c1ccccc1NC(=S)NN=C1CCCCCC1,6.8,-0.1,-14.3,93.1*,-18.3,-2.1
Cc1cc(=O)[nH]c(N/N=C/c2ccccn2)n1,1.6,2.4,-33.1,64.9*,73.8*,10.3
Cc1cc(=O)[nH]c(SCC(=O)N2CCCc3ccccc32)n1,1.0,5.8,3.5,65.3*,-17.4,-0.2
O=C(COc1ccc2c(c1)oc(=O)c1ccccc12)NC(Cc1ccc(Cl)cc1)C(=O)O (configuration not stated),-2.0,.,-2.6,.,0.4,.
Cc1cccc(C)c1NC(=O)CN(C)S(=O)(=O)c1ccc(-c2ccc(=O)[nH]n2)s1,-8.1,.,8.5,.,11.1,.
O=C(CN(Cc1ccccc1)S(=O)(=O)c1ccccc1)N/N=C/c1ccc([N+](=O)[O-])cc1,-4.8,95.0*,-15.7,10.0,7.9,0.6
c1ccc(-c2cn(-c3ccccc3)c3[n+]2CCCS3)cc1,4.0,63.0*,9.5,.,12.8,68.0*
Cc1cccc(/C=N/NC(=O)c2cc(C3CC3)nc3ccccc23)n1,0.5,.,2.0,.,-4.9,.
COc1ccc(-c2cc(=O)c3c(O)c(OC)c(O)cc3o2)cc1,8.4,-5.3,-189.1,-151.7,70.2*,4.1
CC(=O)Nc1ccc(S(=O)(=O)N2c3ccc(F)cc3CCC2C)cc1 (configuration not stated),.,.,.,.,7.3,.
c1cn(CCCNC2=NCCCCC2)cn1,1.7,90.7*,-2.5,-7.5,27.7,1.6
CN1c2ccccc2N(C)C1c1ccc2c(c1)OCO2,2.5,60.6*,-42.8,-23.8,0.6,70.7*
Cc1ccc2nc(SCC(=O)N3CCCCC3)nc(=O)n2c1,.,.,.,.,-8.7,.
Cc1ccc(-c2csc3nc4c5ccccc5c(NCCCN(C)C)nn4c(=O)c23)cc1,5.2,9.2,0.5,5.0,115.6*,5.2
Cc1cccc2c1-c1sc(C(=O)NCCCN3CCCC(C)C3)cc1CO2 (configuration not stated),6.4,.,-5.6,.,69.5*,.
CCOc1cc(CNCCc2ccc(S(N)(=O)=O)cc2)ccc1OCC(=O)NC1CCCCC1,-2.5,2.2,-13.1,65.4*,7.6,-2.8
CC(C)C(=O)Nc1cccc(C(=O)N2CCCCC2C)c1 (configuration not stated),0.8,48.6*,-8.3,-17.4,17.1,31.7*
O=C(c1cccnc1)N1CCN(C/C=C/c2ccccc2)CC1,2.8,5.6,-18.0,-9.1,14.7,0.4
Cc1cccc(NS(=O)(=O)c2cnc[nH]2)c1,4.4,92.8*,-19.8,3.7,11.5,3.9
